About 770 (0.77%) of roughly 100,000 compounds were called active. Rule as the data show it: active = inhibition above about 50%; inactive = the rest. This excerpt belongs to a sample that is enriched for actives.
Biological target: Gag-Pol polyprotein (Human immunodeficiency virus type 1 group M subtype B (isolate HXB2)) (UniProt P04585)
Experiment: RNase H inhibition, HIV 1 Gag Pol polyprotein, FRET biochemical assay, screening (AID 372)
Conditions: HIV-1 RT RNase H, FRET RNA/DNA substrate fluorescence; at 10 µM; active compounds read high

Row | Structure (SMILES) | inhibition
1 | COC(=O)CSc1nc(N)c(C#N)c(-c2ccc(O)cc2)c1C#N | 2% (inactive)
2 | C=CCN1C(=O)/C(=C2\SC(=S)N(Cc3ccccc3)C2=O)c2ccccc21 | 33% (inactive)
3 | Cc1cc(OCC(N)=O)ccc1Cl | 0% (inactive)
4 | Cc1ccc(-c2nc3cc(NC(=O)/C=C/c4ccco4)ccc3o2)cc1 | 12% (inactive)
5 | CNC(=O)c1ccc(N(C)S(=O)(=O)c2ccccc2)cc1 | 2% (inactive)
6 | COC(=O)c1sccc1NS(=O)(=O)c1ccc(OC)cc1 | 0% (inactive)
7 | Cc1cc(C)c(C=Nc2cc([N+](=O)[O-])ccc2C)c(C)c1 | 11% (inactive)
8 | CCOc1ccccc1OCCCOc1c(C)cc(C)cc1Cl | 52% (active)
9 | CN1C(=O)NC(=O)/C(=C/c2ccc(-c3ccc([N+](=O)[O-])cc3Cl)o2)C1=O | 55% (active)
10 | CCOc1cc(/C=C(/C#N)C(=O)Nc2cc(Cl)ccc2Cl)ccc1O | 51% (active)
11 | O=C(Nc1ccccc1I)c1ncn[nH]1 | 54% (active)
12 | CC(=O)/C(=C1\NC(C)(C)Cc2ccccc21)c1ccccc1 | 3% (inactive)
13 | O=C(O/N=C/c1ccc([N+](=O)[O-])cc1)c1cccs1 | 1% (inactive)
14 | Cn1c(/C=C/c2ccc(Br)cc2)c([N+](=O)[O-])c(=O)n(C)c1=O | 6% (inactive)
15 | O=C(Nc1ccc2oc(-c3cccc(Cl)c3)nc2c1)c1sc2ccccc2c1Cl | 20% (inactive)
16 | CCOc1ccc2nc(SCc3ccc(OC)c(F)c3)sc2c1 | 20% (inactive)
17 | COc1ccc(C(=O)Nc2ccc(NC(=O)c3ccco3)c(OC)c2)cc1Cl | 1% (inactive)
18 | Cc1cc([N+](=O)[O-])ccc1-c1ccc(/C=C2/C(=O)NC(=O)N(Cc3ccco3)C2=O)o1 | 25% (inactive)
19 | O=C(NC(=S)Nc1ccc(S(=O)(=O)Nc2nccs2)cc1)c1sc2ccccc2c1Cl | 70% (active)
20 | O=C(Nc1ccccc1)ON=C1c2ccccc2-c2ccccc21 | 42% (inactive)
21 | N#C/C(=C\c1ccc(I)o1)c1ccccc1 | 41% (inactive)
22 | CCOc1ccccc1NC(=O)CCN1C(=O)/C(=C/c2ccccc2Cl)SC1=S | 13% (inactive)
23 | COc1cccc2cc(-c3csc(Nc4ccccc4C)n3)c(=O)oc12 | 20% (inactive)
24 | CCOc1ccc(N(CC(=O)NCCSCc2ccc(Cl)cc2)S(C)(=O)=O)cc1 | 22% (inactive)
25 | Cc1ccccc1OCC(=O)Nc1cccc(-c2nc3cc(Cl)ccc3o2)c1C | 15% (inactive)

Row | Structure (SMILES) | inhibition
26 | COc1ccc(OC)c(/C=C2/SC(=S)N(c3ccc(Cl)cc3)C2=O)c1 | 4% (inactive)
27 | COc1ccc(OCC(=O)N/N=C/c2ccc(OC)c(Br)c2)cc1 | 2% (inactive)
28 | CCOc1ccc(-n2nc3ccc(NC(=O)c4ccc(C)c([N+](=O)[O-])c4)cc3n2)cc1 | 17% (inactive)
29 | COc1ccc(OC)c(C=Nc2ccc(I)cc2)c1 | 9% (inactive)
30 | Clc1ccc(C2C=C(c3cccs3)Nc3nnnn32)cc1 (stereo not drawn) | 3% (inactive)
31 | COc1ccc(Cl)cc1NC(=O)C(=O)NCc1ccc(C)cc1 | 30% (inactive)
32 | CCOc1cc(/C=C(\C#N)c2ccc([N+](=O)[O-])cc2)ccc1O | 8% (inactive)
33 | Cc1ccc2cccc(OS(=O)(=O)c3cc(Cl)c(Cl)cc3Cl)c2n1 | 43% (inactive)
34 | CCN(CC)S(=O)(=O)c1cc(-c2nnc(-c3ccc(C)cc3)o2)ccc1C | 3% (inactive)
35 | Cc1c(Cc2ccccc2)c(=O)oc2c(C)c(OS(C)(=O)=O)ccc12 | 0% (inactive)
36 | COc1ccccc1N1CCN(C(=O)c2ccc(CN(c3cc(Cl)ccc3C)S(=O)(=O)c3ccccc3)cc2)CC1 | 1% (inactive)
37 | COc1ccc(C(=O)Nc2sc3c(c2C(N)=O)CCCC3)cc1 | 17% (inactive)
38 | Cc1ccc2c(c1)-c1c(ssc1=S)C(C)(C)N2C(=O)c1ccco1 | 48% (inactive)
39 | O=C1NC(=S)N/C1=C/c1ccc(-c2cc([N+](=O)[O-])ccc2Cl)o1 | 50% (active)
40 | COc1ccc(C(=O)OCC(=O)c2ccc(Br)cc2)cc1OC | 16% (inactive)
41 | Cc1ccccc1OCCOc1ccccc1/C=c1\sc2nc3ccccc3n2c1=O | 9% (inactive)
42 | Cc1ccc(/C=C2\SC(=S)N(CCC(=O)Nc3nccs3)C2=O)cc1 | 51% (active)
43 | COc1ccc(C2CC(c3ccc(Cl)cc3)=NN2c2nc(-c3cccc(N4C(=O)c5ccccc5C4=O)c3)cs2)cc1OC (stereo not drawn) | 53% (active)
44 | N#C/C(=C/Nc1cccc(Cl)c1Cl)c1nc(-c2ccc3c(c2)OCO3)cs1 | 58% (active)
45 | N#Cc1cc2c(N)c(C(=O)c3ccccc3)sc2nc1N | 8% (inactive)
46 | CCC1CCc2c(sc(NC(=O)c3ccc([N+](=O)[O-])cc3Cl)c2C(=O)OC)C1 (stereo not drawn) | 0% (inactive)
47 | COc1ccc(/C=C2\SC(=S)NC2=O)cc1C | 65% (active)
48 | COc1ccc(/C(C)=N/OCC(=O)N2CCN(C(c3ccccc3)c3ccccc3)CC2)cc1OC | 51% (active)
49 | CC(=O)N1CCN(c2ccc(NC(=O)c3ccc(-c4ccccc4)cc3)cc2)CC1 | 5% (inactive)
50 | Cc1ccc(-c2nc3ccccc3[nH]2)cc1NC(=O)/C=C\c1ccccc1 | 15% (inactive)

Row | Structure (SMILES) | inhibition
51 | Nc1nnc(SCC(=O)Nc2ccccc2-c2ccccc2)s1 | 0% (inactive)
52 | COc1cc(NC(=O)COc2ccc(C)c(C)c2)c(OC)cc1Cl | 7% (inactive)
53 | O=C(Cc1cccs1)Nc1ccc(/C=C/C(=O)c2ccccc2)cc1 | 8% (inactive)
54 | COc1ccc(C(=O)NC(=S)Nc2ccc3ccccc3c2)cc1OC | 17% (inactive)
55 | COc1ccc(NC(=O)/C(C#N)=C\c2cn(CC(=O)O)c3ccccc23)cc1 | 0% (inactive)
56 | COc1ccc(CC(=O)N/N=C/c2ccc(I)o2)cc1 | 0% (inactive)
57 | CC(C)(C)c1cc(C(=O)NCC(=O)OCC(=O)c2ccccc2)cc(C(C)(C)C)c1 | 18% (inactive)
58 | COc1ccc(-c2csc(/C(C#N)=C/Nc3ccc(S(=O)(=O)Nc4nccs4)cc3)n2)cc1 | 6% (inactive)
59 | O=C(CCN1C(=O)/C(=C/c2ccccc2Cl)SC1=S)Nc1ccc(-c2ccccc2)cc1 | 16% (inactive)
60 | CCOc1ccccc1OCCOc1ccc(C=O)cc1 | 19% (inactive)
61 | Cc1ccc2oc(-c3ccc(Cl)c(NC(=S)NC(=O)c4ccc(Cl)cc4)c3)nc2c1 | 48% (inactive)
62 | CN1C(=O)CS/C1=N/S(=O)(=O)c1ccc([N+](=O)[O-])cc1 | 10% (inactive)
63 | CS(=O)(=O)N1CCN(Cc2ccccc2Cl)CC1 | 0% (inactive)
64 | O=C(/C=C/c1cccc([N+](=O)[O-])c1)Nc1ccc(-c2nc3ccccc3o2)cc1 | 54% (active)
65 | O=Cc1cccc(OCc2ccc(Cl)cc2Cl)c1 | 32% (inactive)
66 | COc1cc(OC)cc(C(=O)Nc2ccc(N3CCN(C(=O)c4ccccc4)CC3)cc2)c1 | 31% (inactive)
67 | COc1cc(/C=N/c2sc3c(c2C#N)CCCC3)cc(Br)c1O | 15% (inactive)
68 | O=C(Oc1ccc2oc(=O)sc2c1)c1ccccc1 | 6% (inactive)
69 | CCN(CC)c1ccc(/C=C2/C(=O)NC(=O)N(Cc3ccco3)C2=O)c(OC)c1 | 45% (inactive)
70 | O=C1C(=O)N(c2ccccc2)C(c2ccc([N+](=O)[O-])cc2)/C1=C(/O)c1ccccn1 (stereo not drawn) | 0% (inactive)
71 | O=C(NCCc1ccccc1)/C(=C/c1ccco1)c1ccccc1 | 2% (inactive)
72 | CCCCSc1nc(C)c(C(C)=O)cc1C#N | 8% (inactive)
73 | Cc1ccc(S(=O)(=O)NC(=O)OC(c2ccccc2)C(F)(F)F)cc1 (stereo not drawn) | 0% (inactive)
74 | CCCOc1ncnc2sc3c(c12)CCCC3 | 12% (inactive)
75 | CC1=C(C)CC(C(=O)Nc2ccc(Br)cc2)C(C(=O)O)C1 (stereo not drawn) | 8% (inactive)

Row | Structure (SMILES) | inhibition
76 | Cc1cc(=O)oc2cc3occ(-c4ccccc4)c3cc12 | 57% (active)
77 | COc1ccc(C(=O)Nc2ccc(NC(=O)c3ccc(NC(=O)c4ccc(OC)cc4)cc3)cc2)cc1 | 8% (inactive)
78 | O=C(COc1ccc(Br)cc1Cl)Nc1ccccc1F | 51% (active)
79 | COc1cc(/C=C2/SC(=S)NC2=O)ccc1OCc1ccccc1C#N | 46% (inactive)
80 | O=C1NC(=O)C(=Cc2ccccc2OCc2ccccc2F)C(=O)N1 | 4% (inactive)
81 | O=C(CN1C(=O)c2cccc3cccc(c23)C1=O)OCc1ccc2c(c1)OCO2 | 53% (active)
82 | Cc1ccc(NC(=O)CN(c2ccc(Br)cc2)S(=O)(=O)c2ccccc2)cc1Cl | 7% (inactive)
83 | O=C(Cc1ccc(Cl)cc1)Nc1ccc(-c2nc3cc(Cl)cc(Cl)c3o2)cc1 | 50% (active)
84 | O=C(O)CCCCCN1C(=O)/C(=C/c2ccc(O)c(O)c2)SC1=S | 53% (active)
85 | CC(=O)N1CCN(C2=NC(=O)/C(=C/c3ccc(O)cc3)S2)CC1 | 10% (inactive)
86 | O=C(Nc1ccc(F)cc1F)c1cnn2c1NC(c1cccs1)CC2C(F)(F)F (stereo not drawn) | 5% (inactive)
87 | COc1ccc(/C=N/NC(=O)CN2CCSCC2)c(C)c1C | 7% (inactive)
88 | Cc1ccc(OCCn2c(=S)[nH]c3ccccc32)cc1 | 61% (active)
89 | N#C/C(=C/Nc1ccccc1F)c1nc(-c2ccc3c(c2)OCO3)cs1 | 12% (inactive)
90 | Cc1cc(/C=N/NC(=O)c2cc(Br)c(O)c(Br)c2)c(C)n1-c1cccc([N+](=O)[O-])c1 | 15% (inactive)
91 | O=C(Nc1ccc(NC(=O)c2sc3ccccc3c2Cl)cc1)c1ccccc1 | 53% (active)
92 | C=CCc1cccc(/C=N/c2nc3ccccc3n2CCC)c1O | 17% (inactive)
93 | COc1ccc(C(Nc2ccccc2)P(=O)(OC(C)C)OC(C)C)cc1 (stereo not drawn) | 10% (inactive)
94 | COc1ccc(Cl)cc1NC(=O)c1ccc(CN(c2ccccc2)S(C)(=O)=O)cc1 | 56% (active)
95 | COc1ccc(C2CC(=O)C3=C(C2)NC(C)=C(C(=O)OCC(C)C)C3c2ccc(OC)c(OC)c2)cc1 (stereo not drawn) | 8% (inactive)
96 | Cc1ccccc1-c1nc2cc(NC(=O)Cc3ccc(Cl)cc3)ccc2o1 | 30% (inactive)
97 | COc1cc(CN2CCN(Cc3ccc(OC)c(OC)c3OC)CC2)cc(OC)c1OC | 4% (inactive)
98 | CCCC(=O)Nc1c(C)ccc2nsnc12 | 0% (inactive)
